# KDM4E inh = inhibitors of human JMJD2E histone demethylase | JMJD2E catalytic domain, FDH-coupled NADH fluorescence (FDH is formaldehyde dehydrogenase) | actives 1.6% (n = 230,000) | B2RXH2 | Potency, µM (top dose mostly 57.1 µM), for the others: at the highest dose activity change, negative = inhibition, usual class: inhibitors;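 note: potency is the fitted concentration of half-maximal effect; 0% = wells with enzyme and -100% = buffer wells without enzyme; nearly all actives have a fitted effect of over 50% in size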
# Target sequence (B2RXH2 1-337 limits assumed): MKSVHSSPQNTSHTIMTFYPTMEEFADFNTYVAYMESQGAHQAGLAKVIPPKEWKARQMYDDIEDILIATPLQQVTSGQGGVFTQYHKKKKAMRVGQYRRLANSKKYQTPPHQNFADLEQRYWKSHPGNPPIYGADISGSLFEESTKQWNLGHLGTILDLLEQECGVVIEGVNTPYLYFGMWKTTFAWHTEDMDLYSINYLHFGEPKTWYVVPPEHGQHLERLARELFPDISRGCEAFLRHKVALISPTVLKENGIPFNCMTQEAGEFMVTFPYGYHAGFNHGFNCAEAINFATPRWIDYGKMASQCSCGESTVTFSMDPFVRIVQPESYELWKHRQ
# ALDH1A1 block = ALDH1A1 (human) enzyme inhibition | AID 1030 | Purified ALDH1A1, NADH fluorescence, propionaldehyde substrate | actives 7.3% (n = 220,000) | Potency, µM (highest dose often 75.3 µM), for the others: top-dose activity, negative = inhibition, actives largely listed as inhibitors;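 note: potency is the fitted concentration of half-maximal effect; plate controls were no enzyme wells and a reference inhibitor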
# NPSR antag = antagonists of human neuropeptide S receptor cAMP signaling; CHO-NPSR cells, cAMP TR-FRET, antagonist mode; Potency, µM (titrated, usually from 38.3 µM), inactives show at the highest dose activity change, negative = inhibition, hits mostly inhibitors; actives 1% (n = 220,000); AID 1461; active = well fitted curve in the direction sought with a large enough effect; inconclusive = small, poorly fitted or top-dose-only effect, or another doubt; inactive = no such curve, though single readings can be large; an effect the other way counts as inactive or inconclusive; note: potency is the fitted concentration of half-maximal effect; nearly all actives have a fitted effect of over 50% in size
# Sfp PPTase inh = Sfp phosphopantetheinyl transferase inhibition; Biochemical Sfp PPTase activity, qHTS; Potency, µM, inactives show largest response in the series, negative = inhibition, actives largely listed as inhibitors; actives 3.5% (n = 310,000); AID 1490; active = well fitted curve in the direction sought with a large enough effect; inconclusive = small, poorly fitted or top-dose-only effect, or another doubt; inactive = no such curve, though single readings can be large; an effect the other way counts as inactive or inconclusive;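 note: the enzyme is Sfp with the accession as filed and its product quenches rhodamine fluorescence; potency is the fitted concentration of half-maximal effect; 0% = enzyme reaction without inhibitor and -100% = no enzyme wells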
#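 Compounds were incubated with enzyme (final 15 nM) for 15 min at room temperature before substrate addition started the reaction. Fluorescence at 525 nm excitation, 598 nm emission was recorded immediately and after 30 minutes.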
# GoLoco inh red = RGS12 GoLoco-Gai1 interaction inhibition. P63096. Gai1:RGS12 GoLoco peptide FP, rhodamine, 10 min. Potency, µM (doses to about 61.6 µM), for inactives: at the highest dose activity, negative = inhibition, usual class: inhibitors. actives 0.44% (n = 230,000); active = well fitted inhibition curve with a large enough effect, not every such curve was filed as active; inactive = no such curve, though single readings can be large or run the other way; note: potency is the fitted concentration of half-maximal effect; nearly all actives have a fitted effect of over 30% in size
# Coupling enz = inhibits coupling enzyme system, counter-screen for aldolase hits; coupling enzyme system counterscreen, AmpLite Red fluorescence; activity change, negative = inhibition, % at 58.2 µM, hits read low; actives 0.67% (n = 290,000); in the data active = activity change below about -30%
#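 Fluorescence at 525 nm excitation and 598 nm emission measured inhibition of the coupled detection system without aldolase. Compounds (at 57.5 uM final) were preincubated 10 min at room temperature with coupling enzyme reagent before a 20 min substrate/AmpLite Red step.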
# Starred values were filed as active, the others as inactive; u = inconclusive; x = no result given; [ ] = remark or other dose. Sampled rows, rich in hits. Any-hit rate of the full collection: about 8.5%. Unless noted, calls come from the whole dose curve; as a rule, active = well fitted inhibition curve with a large enough effect (not every such curve was filed as active); inconclusive = small, poorly fitted or top-dose-only effect, or another doubt; inactive = no such curve, though single readings can be large or run the other way. Unless noted, % is set by controls: 0 for no effect and ±100 for the full control effect.
SMILES,KDM4E inh,ALDH1A1 block,NPSR antag,Sfp PPTase inh,GoLoco inh red,Coupling enz
O=C(NC(=S)NNC(=O)c1ccccc1O)c1ccccc1,x,x,x,10%,x,1
O=C(N/N=C/c1cc(Cl)cc([N+](=O)[O-])c1O)NC12CC3CC(CC(C3)C1)C2,7%,u,10µM*,-1%,-13%,3
O=C(CN1C(=O)C2CCCCC2C1=O)OCn1nnc2ccccc2c1=O (configuration not stated),7%,u,4%,23%,-3%,4
Cc1ccc(S(=O)(=O)NCCCCCC(=O)Nc2ccccc2C)cc1,0%,4µM*,-5%,-3%,-10%,2
CCOC(=O)/C(C(=O)Nc1ccccc1Br)=C1/NC(C)(C)Cc2ccccc21,-6%,28µM*,-18%,-7%,12%,-1
COc1ccccc1-n1cnnc1SCC(=O)Nc1cccc(S(N)(=O)=O)c1,x,x,x,11%,x,3
O=C(Nc1cccc(F)c1)N1CCC2(CC1)CCN(C(=O)c1ccco1)CC2,x,1%,x,26%,3%,4
O=C(CSc1ccc(F)cc1)N1CCC(c2nc3ccccc3s2)CC1,1%,7.1µM*,-24%[46.1 µM],-9%,-9%,1
CN(C)CCC(=O)c1ccc(Cl)cc1,-4%,0.11µM*,-23%[46.1 µM],-4%,-17%,4
CCOCCCn1c(SCC(=O)NCc2ccco2)nc2c(sc3ccccc32)c1=O,u,u,-12%[46.1 µM],22µM*,-5%,-2
CC1CCCN(C(=O)c2cc3ccccc3cc2O)C1 (configuration not stated),x,x,x,1%,x,0
CC(C)Oc1ccc(C(=O)NC2=NCCS2)cc1,-25%,20µM*,15%,35µM*,0%,8
CCn1c(C)c(C)c2cc(C(=O)NCCN3CCCCCC3)ccc21,x,x,x,-25%,x,-4
Cc1cccc(NC(=O)CCN2CCC(C)CC2)c1,x,x,x,6%,x,-3
O=C(O)CCCN1C(=O)/C(=C\c2ccco2)SC1=S,u,u,33%,18µM*,43%,-9
Clc1ccc(N=c2ssnc2Cl)nc1,-6%,-3%,-1%,21%,10%,1
COc1ccc(-n2[nH]c(C)cc2=O)cc1,6%,3.2µM*,-7%[46.1 µM],-10%,6%,-32*
O=C(NCc1ccc(Cl)cc1)C1CCCN1C(=O)Nc1ccccc1 (configuration not stated),x,x,x,29%,x,3
Cc1ccc(Cn2ncc(Cl)c(Cl)c2=O)cc1,7%,25µM*,-47%,2%,-5%,0
CN(C)c1ccc(/C=N/N=C/c2ccccc2O)cc1,-2%,13µM*,-28%[46.1 µM],2%,-12%,1
CCOC(=O)c1ccccc1NC(=O)CSc1ncc(C(=O)OCC)c(N)n1,u,20µM*,-20%[46.1 µM],-4%,91%,0
CC(C)(C)NC(=S)N/N=C\c1ccc(-c2ccc([N+](=O)[O-])cc2)o1,-2%,x,u,32µM*,20%,-4
COc1ccc(NS(=O)(=O)c2ccc(N3CCCC3)c(N)c2)cc1,x,x,x,-9%,x,0
CC(=O)N1CC(C)Sc2ccc(S(=O)(=O)NC(C)c3ccccc3)cc21 (configuration not stated),x,x,x,16%,x,x
CC1=C(C(=O)Nc2ccc(Cl)cc2)C(c2ccncc2)C(C#N)=C(SCC(N)=O)N1 (configuration not stated),-9%,u,-23%[46.1 µM],89µM*,6%,-7
